In PubChem BioAssay (NCI) one finds growth data, which are given here for eight compounds.

Test systems include NCI-H23 lung; NCI-H226 lung; NCI-H322M lung; HOP-62 NSCLC; NCI-H460 lung; HOP-92 NSCLC; NCI-H522 lung; A549/ATCC NSCLC; 786-0 renal; COLO 205 colon; DU-145 prostate; K-562 leukemia; MALME-3M melanoma; MDA-MB-231 breast; RXF 393 renal; SF-268 CNS; SF-295 CNS; SF-539 CNS; UACC-257 melanoma; M14 melanoma.
Common to all, as to experiment: NCI-60 one-dose screen, 48 h (100 = growth as untreated, 0 = no growth, -100 = all killed)
Holding throughout (conditions): 10 µM unless noted

Structures are written as SMILES. Compounds without any hit were thinned out: in the full panel of roughly 83,000, 20% have a hit.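 96-well plates, one dose, 48 hours. Percent growth reported; active if below 10.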 A number with no mark means an inactive call. The source made the active and inactive calls.

As for `O=c1c2ccccc2oc2ccc(OCCCCCN3CCCCCC3)cc12`, the growth in the assay with NCI-H23 lung is 72%; with NCI-H226 lung, 91.4%; with NCI-H322M lung it was 85.9%; in the assay on HOP-62 NSCLC, 92.5%; with NCI-H460 lung, 78.9%; with HOP-92 NSCLC, 94.1%. The growth in the assay with NCI-H522 lung was 69.9%; with A549/ATCC NSCLC it was 71.9%; in the assay with 786-0 renal, 78.5%; with COLO 205 colon, 43.6%; in the assay with DU-145 prostate, 94.1%; in the assay on K-562 leukemia, 21.3%. Moreover, the growth was 40.2% in the assay on MALME-3M melanoma; 77.6% in the assay with MDA-MB-231 breast; 58.6% in the assay with RXF 393 renal; 79% with SF-268 CNS; 87.8% in the assay with SF-295 CNS; 79.4% in the assay with SF-539 CNS. Also, the growth is 2.91% (active) in the assay on UACC-257 melanoma and 31.5% with M14 melanoma.

In the case of `C=C1C(=O)O[C@H]2[C@H]1CC/C(COC(=O)c1cccnc1)=C\CC[C@@]1(C)O[C@@H]21`, the growth was 79% with NCI-H23 lung; 78.5% in the assay with NCI-H226 lung; 104% with NCI-H322M lung; 85.2% in the assay with HOP-62 NSCLC; 84.8% with NCI-H460 lung; 49.2% in the assay on HOP-92 NSCLC. Further, the growth was 28.7% with NCI-H522 lung; 80.1% with A549/ATCC NSCLC; 63.8% with 786-0 renal; 16.4% with DU-145 prostate; 16.4% in the assay on K-562 leukemia; 66.9% in the assay on MALME-3M melanoma. Moreover, the growth in the assay on MDA-MB-231 breast was 79.9%; with RXF 393 renal, 46%; in the assay with SF-268 CNS, 90.7%; in the assay with SF-295 CNS, 102%; in the assay on SF-539 CNS, 60.2%; in the assay with UACC-257 melanoma it was 57.8%. For the same compound, the growth in the assay with M14 melanoma was 58.3%.

For `O=C1Nc2ccc(Cl)cc2/C1=N/c1nc(-c2ccc(Cl)cc2)cs1`, the growth in the assay on NCI-H23 lung was 7.9% (active); in the assay with NCI-H226 lung, 36.9%; with NCI-H322M lung, 48.9%; in the assay on HOP-62 NSCLC, -5.13% (active); in the assay with NCI-H460 lung it was -10.2% (active); in the assay with HOP-92 NSCLC it was -13.1% (active). The growth in the assay with NCI-H522 lung is -12.8% (active); with A549/ATCC NSCLC it was 7.91% (active); with 786-0 renal, -16.2% (active); in the assay on COLO 205 colon, -51.6% (active); in the assay on DU-145 prostate it was 26.2%; in the assay on K-562 leukemia, 5.94% (active). Also, the growth in the assay on MALME-3M melanoma is 22.2%; in the assay on MDA-MB-231 breast, -22.8% (active); with RXF 393 renal, -19.7% (active); with SF-268 CNS it was 21.6%; with SF-295 CNS, 14.3%; in the assay with SF-539 CNS, -6.26% (active). The growth was -2.07% (active) in the assay on UACC-257 melanoma and 1.32% (active) in the assay with M14 melanoma.

With `Cc1ccc(C2=N[C@H]3CCC[C@@H]3N(c3ccccc3)C(C(Cl)Cl)=N2)cc1`, the growth in the assay on NCI-H23 lung was 95.5%; in the assay on NCI-H226 lung it was 107%; with NCI-H322M lung, 93.3%; with HOP-62 NSCLC, 111%; in the assay on NCI-H460 lung, 110%; with HOP-92 NSCLC it was 107%. Besides, the growth in the assay on NCI-H522 lung was 93%; in the assay on A549/ATCC NSCLC it was 98.4%; in the assay with 786-0 renal, 98.3%; in the assay on DU-145 prostate it was 101%; in the assay on K-562 leukemia, 94.9%; in the assay with MALME-3M melanoma it was 95%. Moreover, the growth with MDA-MB-231 breast was 117%; in the assay on RXF 393 renal, 83.2%; with SF-268 CNS, 94.6%; with SF-295 CNS, 91.7%; in the assay with SF-539 CNS, 105%; in the assay with UACC-257 melanoma it was 110%. Moreover, the growth in the assay with M14 melanoma was 91.9%.

On to `O=c1[nH]c2ccccc2cc1-c1nc2ccncc2[nH]1`, for which the growth was 85% in the assay on NCI-H23 lung; 79.6% in the assay on NCI-H226 lung; 110% in the assay on NCI-H322M lung; 101% in the assay on HOP-62 NSCLC; 62.4% with NCI-H460 lung; 64.3% in the assay with HOP-92 NSCLC. The growth in the assay with NCI-H522 lung was 90.7%; with A549/ATCC NSCLC, 90.4%; in the assay with 786-0 renal, 88.6%; in the assay with DU-145 prostate it was 78.8%; with K-562 leukemia, 79.1%; with MALME-3M melanoma, 113%. In addition, the growth was 98.3% with MDA-MB-231 breast; 72.5% in the assay with RXF 393 renal; 96.6% in the assay with SF-268 CNS; 78.1% in the assay on SF-295 CNS; 79.1% in the assay on SF-539 CNS; 111% in the assay with UACC-257 melanoma. For the same compound, the growth in the assay with M14 melanoma is 87.3%.

Regarding `CC(=O)c1ccc(NC(=O)CSc2nnc(-c3cc(-c4ccc(Cl)cc4)nc4ccccc34)o2)cc1`, the growth with NCI-H23 lung was 61%; in the assay on NCI-H226 lung, 96.4%; in the assay with NCI-H322M lung, 97.8%; in the assay with HOP-62 NSCLC, 80.6%; with NCI-H460 lung, 46%; in the assay on HOP-92 NSCLC it was 94.2%. The growth with NCI-H522 lung is 60.9%; in the assay with A549/ATCC NSCLC it was 76.7%; in the assay on 786-0 renal it was 63.5%; with DU-145 prostate, 90%; in the assay with K-562 leukemia, 63%; in the assay with MALME-3M melanoma, 70.8%. In addition, the growth in the assay on MDA-MB-231 breast is 53.7%; in the assay with RXF 393 renal, 87.2%; in the assay with SF-268 CNS it was 82.4%; with SF-295 CNS it was 88.3%; with SF-539 CNS it was 74.2%; in the assay on UACC-257 melanoma, 97.5%. Also, the growth in the assay on M14 melanoma is 77.6%.

Turning to `COc1ccc2c(c1)/C(=C1\S/C(=N/c3nnc(C)s3)NC1=O)C(=O)N2Cc1ccc(Cl)cc1`, the growth was 34.5% in the assay on NCI-H23 lung; 56.5% in the assay on NCI-H226 lung; 49.9% in the assay with NCI-H322M lung; 66.8% in the assay on HOP-62 NSCLC; 8.75% (active) in the assay on NCI-H460 lung; 26% in the assay on HOP-92 NSCLC. The growth in the assay on NCI-H522 lung is 45.8%; in the assay with A549/ATCC NSCLC, 36.2%; in the assay with 786-0 renal, 49.2%; with DU-145 prostate, 52.4%; with K-562 leukemia, 38.3%; with MALME-3M melanoma it was 72.5%. Besides, the growth in the assay on MDA-MB-231 breast was 89.5%; in the assay with RXF 393 renal it was 75.8%; in the assay on SF-268 CNS, 46%; with SF-295 CNS it was 14.9%; with SF-539 CNS it was 48.7%; in the assay with UACC-257 melanoma it was 83.6%. The growth in the assay with M14 melanoma was 45.6%.

On to `COc1ccc2c(c1)Oc1nc(N)c(C#N)c(N)c1C2Sc1ccc(O)cc1` (centres undefined), for which the growth is 93% with NCI-H23 lung; 94.5% in the assay with NCI-H226 lung; 100% in the assay with NCI-H322M lung; 94.5% in the assay on HOP-62 NSCLC; 104% in the assay on NCI-H460 lung; 92.4% in the assay on HOP-92 NSCLC. Moreover, the growth in the assay with NCI-H522 lung is -37.8% (active); in the assay on A549/ATCC NSCLC it was 98.4%; in the assay with 786-0 renal, 106%; in the assay on DU-145 prostate it was 105%; in the assay on K-562 leukemia it was 14.6%; in the assay on MALME-3M melanoma, 70.8%. Also, the growth in the assay with MDA-MB-231 breast was 79.4%; in the assay with RXF 393 renal it was 90.8%; with SF-268 CNS, 95%; with SF-295 CNS it was 104%; with SF-539 CNS it was 99.4%; in the assay with UACC-257 melanoma, 105%. The growth in the assay with M14 melanoma is 103%.
